The list is not random: actives were taken first. Their share in the collection is about 3.9%.
Wnt bcat act – Wnt/beta-catenin pathway activation; Wnt/beta-catenin reporter cell assay, activator, plate reader; 300,000 compounds, 1.2% hits; AID 743398; activation, % at 9.35 µM; in the data active = activation above about 30%, passing the limit was not always enough; inconclusive = no clear call, values can overlap the other calls;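 note: 0% = neutral control wells and 100% = positive control wells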
HSF1 activator – increases HSF-1 driven luciferase reporter signal; NIH3T3-HGL HSF-1 luciferase reporter, MG132, 8 h; 100% = twice DMSO control signal; activation, % at 9 µM; 300,000 compounds, 1.7% hits; AID 504408;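 active = mean replicate activation of at least 50% with a set share of replicates each reaching 50%; inconclusive = only one of those two conditions met; inactive = mean below 50% and too few replicates reaching it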;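 note: 0% = median of the neutral control wells and 100% = twice that signal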
HSF1 inh – HSF1 inhibition; NIH3T3-HGL HSE-luciferase, MG132-induced, luminescence 8 h; hits give low values; activity change, negative = inhibition, % at 7.5 µM (by protocol); 300,000 compounds, 0.77% hits;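 active = more than half of replicate wells show activity change below -50%, luminescence cut by over half; inconclusive = some wells, but at most half, below -50%; inactive = no replicate well below -50%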;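 note: luciferase reports HSF-1 transcriptional activity via heat shock element; 0% = median of DMSO wells and -100% = zero luminescence signal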
esBAF inh – inhibitors of esBAF chromatin remodeling in mouse ES cells; Bmi1-luciferase knock-in reporter, 24 h; 100% = twice the neutral-well signal; reporter increase, % at 12.5 µM; 350,000 compounds, 2% hits; AID 602393; in the data active = activation above about 40%; inconclusive = no clear call, values can overlap the other calls;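 note: 0% = median of the plate's neutral control wells and 100% = double that signal; a rise in the Bmi1 reporter signal indicates esBAF inhibition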
MITF TRPM1 HTS – increases MITF-driven TRPM1 promoter luciferase signal; SK-MEL-5 TRPM1-promoter luciferase, 24 h; % of positive control, neutral wells = 0; 300,000 compounds, 0.75% hits; activation, % at 12.5 µM;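 active = mean activation of at least 80% with every replicate also reaching 80%; inconclusive = mean reaches 80% but some replicate falls short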;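 note: 0% = neutral control wells and 100% = parthenolide positive control wells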
* marks the source's active call; other numbers are inactive results; ? = inconclusive; . = no result shown; ! = a repeat was not active.

SMILES | Wnt bcat act | HSF1 activator | HSF1 inh | esBAF inh | MITF TRPM1 HTS
Oc1ccc(Br)cc1/C=N/n1cnc2ccccc21 | . | 3.5 | 16.7 | 53.4* | 27.7
Cc1ccccc1C(=O)Nc1ccc2c(c1)OCCO2 | -1.9 | 7.4 | 8.5 | -45.1 | -7.8
Cc1noc(C)c1NC(=O)N(C)C[C@@H]1Oc2ccc(NC(=O)Nc3ccc4c(c3)OCO4)cc2C(=O)N([C@H](C)CO)C[C@@H]1C | . | . | . | 12.6 | .
CCNC(=O)C[C@@H]1CC[C@@H]2[C@@H](COc3ccc(NC(=O)Nc4ccccc4OC)cc3C(=O)N2C)O1 | . | . | . | -1.2 | .
Cc1[nH]c2ccccc2c1C(=O)CSc1ccc(Cl)cc1 | -5.2 | 53.7* | 33.8 | 26.7 | 12.8
C[C@@H]1CN([C@H](C)CO)C(=O)CCCn2cc(nn2)CO[C@H]1CN(C)Cc1ccc(O)cc1 | . | . | . | -3.7 | .
O=C(Nc1nc2ccc(F)cc2s1)C1CCCO1 (stereo unspecified) | . | 0.1 | -0.1 | 98.6* | 112.2*
Cc1cccc(N=C2NC(=O)/C(=C\c3cccs3)S2)c1 | . | -0.5 | 1.7 | . | 35.9
Cc1ccc(NC(=O)c2ccccc2F)nc1 | . | 36.0 | 12.3 | 25.2 | .
O=C(NCc1cccs1)c1ccc(N2CCCCC2)nc1 | . | 25.3 | 14.4 | 81.3* | 71.4
O=C(c1ccc([N+](=O)[O-])cc1)N1CCc2ccccc21 | 7.2 | 1.9 | 4.6 | . | 4.6
Cc1c(NC(=O)c2cccs2)cccc1[N+](=O)[O-] | -3.7 | -38.0 | -23.3 | 11.6 | -7.2
C(=NOCCc1ccccc1)c1ccccn1 | 7.5 | . | . | 95.2* | 46.4
O=C(OCC(=O)N1CCCCC1)c1c[nH]c2ccccc12 | 27.3 | . | . | 35.1 | 94.0*
Cc1ccccc1NC(=S)NNC(=O)c1csc2c1CCC(C)C2 (stereo unspecified) | -17.0 | -75.9 | -68.5* | . | -2.0
CN(C)CC#Cc1ccc([C@H]2[C@@H](CO)N3CCCCN(C(=O)C4CCC4)C[C@@H]23)cc1 | . | . | . | 0.8 | .
COCCCNc1nc2nonc2nc1N1CCN(Cc2cccc(C)c2)CC1 | -4.6 | 63.1* | 20.9 | -8.1 | -10.9
CCCC(=O)Nc1cccc(NC(=O)c2ccc([N+](=O)[O-])cc2Cl)c1 | -1.3 | -10.5 | -6.5 | . | 2.9
CCN(CC)c1c([N+](=O)[O-])c(=O)n(C)c2ccccc12 | -5.1 | -2.1 | 1.2 | . | -5.8
O=c1c(-c2ccccc2)nc(-c2ccccc2)cn1O | . | 11.3 | 2.8 | 53.5* | 32.5
CSc1nnc(NC(=O)CCc2ccccc2)s1 | . | 10.5 | 8.0 | 12.5 | .
CC(C)c1ccc(/C=C(\NC(=O)c2ccccc2)C(=O)NCCCn2ccnc2)cc1 | -4.0 | 58.7* | 22.3 | -10.2 | -5.5
O=C(Nc1ccc(F)c(F)c1)NC1CCCCC1 | 18.0 | 41.5 | 23.5 | 65.9* | 39.2
CCOc1cc(C2C(C(=O)N3CCCCC3)=C(C)NC3=C2C(=O)CC(C)(C)C3)ccc1O (stereo unspecified) | 54.4* | -0.1 | -0.7 | -0.2 | -5.5
CCn1c(SCC(=O)Nc2cc(C)on2)nnc1-c1cccc(C)c1 | -2.6 | -8.0 | -3.4 | -2.4 | -11.6
SMILES | Wnt bcat act | HSF1 activator | HSF1 inh | esBAF inh | MITF TRPM1 HTS
Cc1cccc(NC(=O)C2SC(=Nc3c(C)cccc3C)C(C(=O)N3CCOCC3)=C2N)c1 (stereo unspecified) | 1.3 | -70.6 | -71.7* | . | -0.3
Cc1ccc(NCCC(=O)c2ccccc2)cc1Cl | 1.0 | -8.3 | -6.4 | 59.6* | 20.7
CN(C)C(/C=C/Nc1ccc(Br)cc1)=C(C#N)C#N | 2.2 | 1.8 | 0.4 | . | -19.0
N#CCC(=O)Nc1ccc(C(=O)OCC(=O)NCc2ccc3c(c2)OCO3)cc1 | -1.3 | . | . | -4.0 | 1.6
C[C@@H]1CN([C@@H](C)CO)C(=O)c2cc(NS(=O)(=O)c3cccs3)ccc2O[C@@H]1CN(C)C | . | . | . | -2.8 | .
Cc1cc(-c2nc3cccnc3s2)ccc1NS(=O)(=O)c1cccs1 | 25.0 | 23.1 | 6.6 | 44.9* | .
COC(=O)c1ccccc1SCc1csc(C)n1 | -0.5 | -6.8 | -1.9 | 3.5 | 3.6
Cc1ccc(NC(=O)CCc2ccccc2)cc1C | 1.6 | . | . | 52.2* | .
Cn1cc([N+](=O)[O-])c(C(=O)Nc2ccc(-c3nc4ccccc4[nH]3)cc2)n1 | 24.2 | 407.5* | 332.0 | . | -27.3
C(=N\n1cnnc1)/c1ccccc1OCCOc1ccccc1 | 3.2 | 29.2 | -4.0 | 61.3* | 36.3
C/C=C/c1ccc([C@@H]2[C@@H](CNC(=O)c3ccncc3)N(C(C)=O)[C@H]2CO)cc1 | . | . | . | -0.9 | .
O=[N+]([O-])c1ccc(-c2nc(-c3ccncc3)no2)cc1 | 1.1 | 65.0* | 31.2 | . | .
COc1ccc(NC(=O)c2cc(-c3ccccc3Cl)no2)cc1 | . | 14.4 | 13.8 | . | 23.7
C[C@H](CO)N1C[C@H](C)[C@H](CN(C)Cc2ccc(C(F)(F)F)cc2)Oc2ccc(NC(=O)Cn3cnnn3)cc2CC1=O | . | . | . | 0.6 | .
Cc1ccc(N(CC2=NCCN2)c2cccc(O)c2)cc1 | 6.5 | -74.6 | -71.8*! | 3.1 | -4.2
C[C@H]1CN([C@@H](C)CO)C(=O)c2cc(NS(=O)(=O)c3ccccc3)ccc2O[C@H]1CN(C)Cc1ccc2c(c1)OCO2 | . | . | . | -3.5 | .
CN1CCc2c(sc3c2c(=O)n(-c2ccc(Cl)cc2)c2nncn32)C1 | . | -63.1 | -55.1* | -7.7 | .
C[C@H](CO)N1C[C@H](C)[C@H](CN(C)C(=O)Nc2ccccc2)Oc2ccc(NC(=O)CCC(F)(F)F)cc2CC1=O | . | . | . | -0.4 | .
O=C(COc1ccc(Cl)cc1)N1N=C(c2cccs2)CC1c1ccco1 (stereo unspecified) | 2.1 | . | . | 3.8 | -10.0
CCC(=O)Nc1ccc2c(c1)C(=O)N(C)C[C@@H](OC)[C@@H](C)CN(Cc1cccc(F)c1)[C@@H](C)CO2 | . | . | . | -8.3 | .
Cc1ccc(OCC(=O)Nc2ccc(S(=O)(=O)Nc3onc(C)c3C)cc2)cc1 | -5.0 | 9.6 | -6.7 | . | 0.5
COc1ccccc1NC(=O)Nc1ccc2c(c1)C(=O)N(C)C[C@@H](OC)[C@H](C)CN[C@@H](C)CO2 | . | . | . | 0.7 | .
CC(C)NC(=O)N(C)C[C@@H]1Oc2ccc(NC(=O)NC3CCCCC3)cc2C(=O)N([C@H](C)CO)C[C@H]1C | . | . | . | 4.8 | .
O=C(C1CC1)N1CCN(c2nc3ccccc3s2)CC1 | 30.7* | 34.2 | -2.4 | 46.3* | 86.8*
Cc1ccc(-c2csc(NC(=O)c3ccno3)n2)cc1 | 14.7 | 13.6 | 4.5 | 59.9* | 36.3
CC(C)N1CCc2c(sc(NC(=O)c3ccc4ccccc4c3)c2C(N)=O)C1 | 0.1 | -63.6 | -60.4* | 6.6 | 55.3
COc1ccc(NC(=O)Nc2cccc3c2O[C@@H](CN(C)Cc2ccc(Cl)c(Cl)c2)[C@@H](C)CN([C@H](C)CO)C3=O)cc1 | . | . | . | -0.4 | .
COC(=O)C[C@H]1C[C@H]2c3cc(NS(=O)(=O)c4ccccc4)ccc3O[C@H]2[C@H](CO)O1 | . | . | . | 4.3 | .
